# From ChEMBL document CHEMBL4513216, “Probing the Open Global Health Chemical Diversity Library for Multistage-Active Starting Points for Next-Generation Antimalarials” (ACS Infect Dis, 2020)
# The campaign covered roughly 68,000 compounds. About 2,700 (4%) showed an effect of 50% or more. This excerpt belongs to a sample that is enriched for strong results.
# System: Plasmodium berghei
# Experiment: Screen against P. berghei liver stage (PbLuc), transformed with Luciferase, at 2uM
# Type: functional, HepG2
# Conditions: tested at 2 uM
row,SMILES,INHIBITION [%]
1,CC(=O)NCCNC(=O)CN1CCOC(Cn2cccn2)C1 (centres undefined),-21.68
2,COc1cccc(CN2CCCC3(CCN(C(=O)c4ccco4)C3)C2)c1 (centres undefined),8.37
3,CN(C)C[C@@H]1CN(C2CCN(c3ccccc3Cl)CC2)C[C@@H]1CO,32.26
4,COCC[C@]1(O)CCN(Cc2nc(C)cs2)C[C@H]1C,-9.15
5,CCCOC1CCCN(C(=O)c2cnc(-c3csc(C)n3)nc2O)C1 (centres undefined),-20.84
6,CCn1nc(C)c2c1cnn2CCNS(C)(=O)=O,15.46
7,CNc1cc(N2CCCC2CNCc2cnc(C)s2)ncn1 (centres undefined),47.3
8,CCn1cc(C(=O)N2CCCC(c3noc(C)n3)C2)cn1 (centres undefined),31.46
9,COc1cc(N2C[C@@H]3COC[C@]3(COCc3ccccn3)C2)ncn1,-14.27
10,COc1cccc(OCC2CCCN(C(=O)CCc3cc(O)no3)C2)c1 (centres undefined),-29.65
11,Cc1cccc(S(=O)(=O)NC(=O)c2ccc3c(c2)nnn3C)c1,53.99
12,CN1C(=O)CCC12CCC(NCc1ccsc1)CC2 (centres undefined),51.81
13,CCc1ncc(C(=O)N2CCCCC2Cn2cccn2)s1 (centres undefined),63.95
14,CCCc1n[nH]c(C2CN(C(=O)c3cc(F)ccc3OC)CCO2)n1 (centres undefined),-29.94
15,Cc1ccsc1CNCc1c(C(C)C)nn(C)c1N1CCOCC1,-28.5
16,CCNC(=O)NC(C)(C)C(=O)NCCc1csc2ccccc12,32.03
17,O=C(Cc1ccco1)N1C[C@H]2CCC[C@@]2(COCC2CC2)C1,8.17
18,NC(=O)C1(Cc2ccc(-c3ccccc3)cc2)CCNC1 (centres undefined),9.18
19,CNC(=O)CN1CCCC1c1ccccc1Br (centres undefined),1.9
20,N#Cc1ccc(CS(=O)(=O)NC(=O)c2ccc3c(c2)COC3)cc1,-14.32
21,Cc1nc(C2CCCN(C(=O)c3ccco3)C2)no1 (centres undefined),51.32
22,CCN(Cc1ccc2c(c1)OCO2)S(=O)(=O)N(C)C(C)C,41.99
23,CNC(=O)CN1CCC(c2nn(C)c(=O)n2-c2ccccc2)CC1,16.93

row,SMILES,INHIBITION [%]
1,Cc1nn(CCC#N)c(C)c1CCC(=O)N(C)C,-57.94
2,Cc1nc(CC(=O)N2CCCCC2Cn2cccn2)cs1 (centres undefined),60.64
3,Cc1ccc(-c2ncc(C(=O)N3CCN4CCCCC4C3)c(O)n2)cc1 (centres undefined),60.9
4,CCc1nccn1C1CCCN(C(=O)c2ccc(OC)c(OC)c2)C1 (centres undefined),-14.17
5,CC(C)c1cc(NC2CCCN(C(=O)c3cccs3)C2)ncn1 (centres undefined),-13.8
6,CCCc1cc(C(=O)N(C)Cc2ccc(OC)c3ncccc23)n(C)n1,58.56
7,Cn1nc(-c2cccs2)cc1[C@H]1CN2CC[C@H]1C[C@@H]2CN,34.24
8,CCN(Cc1cnn(C)c1)C[C@H]1CC[C@@H](Cc2ccc(OC)nc2)O1,-6.22
9,CCN1CCN(C)C2(CCN(C(=O)CC(F)(F)F)CC2)C1=O,-2.81
10,O=C1CC2(CCCNC2)C(=O)N1Cc1ccc(Cl)cc1 (centres undefined),-59.66
11,N#CCCNC(=O)CSc1ccc(F)cc1F,21.22
12,O=C(c1cnccn1)N1CCOCC2(CCN(C3CCOCC3)C2)C1 (centres undefined),26.14
13,COc1cc(NCCCSc2nnc(C)s2)ncn1,-29.43
14,O=S(=O)(c1cccnc1)N1CCCCC1CCN1CCOCC1 (centres undefined),-13
15,Cc1[nH]c2ccc(CNc3cc(C(=O)NC(C)C)ccn3)cc2c1C,15.46
16,CN(Cc1ccsc1)C(=O)c1n[nH]c(N)c1-c1ccccc1,8.75
17,CC(O)(CN1CCN(CCO)CC1)c1cccc(C(F)(F)F)c1 (centres undefined),-27.62
18,O=C(NCCOCCO)c1cccnc1Oc1ccc(Cl)cc1,21.75
19,CCc1cc(NCC(N)=O)nc(N2CCCCC2)n1,55.18
20,Cc1cnccc1CN1C[C@@H](O)[C@H](Oc2cccc(F)c2)C1,8.5
21,Cc1cncc(C(=O)N2Cc3ccccc3C3(CCN(C)CC3)C2)c1,5.28
22,O=C(COc1ccc2cccnc2c1)N1CCN[C@H]2CS(=O)(=O)C[C@H]21,-7.4
23,Cc1cccc(C2(CNC(=O)CO)CCCC2)c1,35.23

row,SMILES,INHIBITION [%]
1,CCN1CC(C(=O)NCCCc2nc(C)c(C)s2)CC1=O (centres undefined),72.05
2,Cc1cccc(OCCN2CCC(c3ccnn3CCO)CC2)c1,7.13
3,CCc1nc(CN2CCN(C(C)c3nc(C4CC4)no3)CC2)no1 (centres undefined),13.91
4,Cc1nn(C)c(Cl)c1C1CCCN1C(=O)c1ccc(C(N)=O)cn1 (centres undefined),68.24
5,Cc1n[nH]c(CN2CCN(c3ncnc4scc(C)c34)CC2)c1Cl,74.18
6,Cn1ccc(C(=O)NCc2ccc(N3CCOCC3)nc2)cc1=O,52.17
7,CC(C)NC(=O)N1CCC2(CC(C(=O)NCc3cccnc3)=NO2)C1 (centres undefined),-7.01
8,CCCN(Cc1cccc(OCCO)c1)Cc1ccccc1OC,-135.42
9,Cc1nn(C)c(C)c1NC(=O)Nc1cccnc1N1CCCC1,15.28
10,O=C1C[C@H]2[C@@H](CCN2C(=O)Cc2cccs2)N1Cc1ccncc1,17.77
11,CNS(=O)(=O)c1ccc(CNC(=O)c2cccc(C)n2)cc1,-9.17
12,Cc1nc(-c2ccccc2)n(CC(=O)NC(C)C2CC2)n1 (centres undefined),32.56
13,O=C(NCc1cnc2n1CCN(CC1CCOCC1)C2)c1ccno1,-14.52
14,CN(CCc1ccccn1)C(=O)C1Cc2ccccc2CN1C (centres undefined),31.78
15,CCc1nc(C)c(-c2nccn2CC2CCCCO2)[nH]1 (centres undefined),54.75
16,COc1cnc(CSc2nnc(C)s2)cc1OCC(=O)NC1CCCC1,-8.85
17,Nc1cc(N2CCCC(COc3ccc(F)cc3)C2)ncn1 (centres undefined),42.11
18,CO[C@@H]1CCC[C@@H](NC(=O)C(C)(C)c2cccc(F)c2)[C@H]1O,-21.9
19,O=C1COC2(CCN(Cc3cccs3)CC2)CN1c1ccccc1,-10.6
20,CN(C)C(=O)[C@@H]1C[C@@H]2CCN(Cc3ccncc3)C[C@@H]2O1,37.6
21,CCN1CC2(CCC1=O)CCN(Cc1cccc(OC(F)F)c1)CC2,-1.38
22,CN(C)C(=O)CN1C[C@H]2CC[C@@H](C1)N(Cc1c(Cl)cncc1Cl)C2,69.67
23,N#Cc1cnc2cc(F)cc(F)c2c1NC1CCN(CC(N)=O)CC1,-22.63
